# Reference: PubChem BioAssay (NCATS)
# Results filed as inconclusive are left out. Unmarked numbers belong to inactive results. Calls of active or inactive are those of the source. Calls come from the whole dose curve; tested in HEK293 reporter line.
# Test: qHTS for Inhibitors of the Functional Ribonucleoprotein Complex (vRNP) of Lassa (LASV) Arenavirus: LASV Primary Screen - GLuc reporter signal (AID 1347082); note: nearly all actives have a fitted effect of over 60% in size
# Conditions: LASV minigenome vRNP, Gaussia luciferase reporter; series mostly up to 57.5 µM; activity change, negative = inhibition: at the top concentration
# % is set by controls: 0 for no effect and ±100 for the full control effect.
Compound,"activity change, negative = inhibition [%]",Potency
C[N+](C)(CCOc1ccccc1)Cc1cccs1,-7.99,
CC(=O)OCC(=O)[C@@]1(OC(C)=O)[C@@H](C)C[C@H]2[C@@H]3C[C@H](F)C4=CC(=O)C=C[C@]4(C)[C@@]3(F)[C@@H](O)C[C@@]21C,5.5,
COc1ccc(-c2cc(=O)c3c(O)cc(O[C@@H]4O[C@H](CO[C@@H]5O[C@@H](C)[C@H](O)[C@@H](O)[C@H]5O)[C@@H](O)[C@H](O)[C@H]4O)cc3o2)cc1O,3.99,
CC(C)CN(C[C@@H](O)[C@H](Cc1ccccc1)NC(=O)O[C@H]1CO[C@H]2OCC[C@H]21)S(=O)(=O)c1ccc(N)cc1,-29.3,
O=C1c2ccccc2CCc2ccccc21,1.45,
C[N+]1(C)[C@@H]2CC(OC(=O)[C@H](CO)c3ccccc3)C[C@H]1[C@@H]1O[C@@H]12 (stereo partly drawn),-4.21,
NS(=O)(=O)c1cc(-c2nn[nH]n2)c(NCc2cccs2)cc1Cl,8.03,
O=C(COCCOCCOCC(=O)Nc1c(I)cc(I)c(C(=O)O)c1I)Nc1c(I)cc(I)c(C(=O)O)c1I,-5.13,
Cc1cc(NS(=O)(=O)c2ccc(N)cc2)nc(C)n1,-5.19,
O=C(c1ccccc1)c1ccccc1,-0.251,
CC(C)=CCC/C(C)=C/CC/C(C)=C/CCC(=O)OC/C=C(\C)CCC=C(C)C,5.34,
COC(=O)N/N=C/c1c[n+]([O-])c2ccccc2[n+]1[O-],-6.71,
O=C(O)CSCC(=O)NC1CCSC1=O (stereo not drawn),,inactive
CC(=O)NCc1c(I)c(NC(C)=O)c(I)c(C(=O)O)c1I,1.97,
C[C@H](CS)C(=O)N1CCC[C@H]1C(=O)O,,inactive
Cc1ncc([N+](=O)[O-])n1CC(O)CCl (stereo not drawn),-16.2,
O=C(O)CCc1nc2ccccc2[nH]1,1.99,
CCCc1c2oc(C(=O)O)cc(=O)c2cc2c(=O)cc(C(=O)O)n(CC)c12,2.37,
CCn1cc(C(=O)O)c(=O)c2cnc(N3CCNCC3)nc21,14.6,
Clc1cccc(Cl)c1NC1=NCCN1,,inactive

Compound,"activity change, negative = inhibition [%]",Potency
CCC[C@@H]1C[C@@H](C(=O)N[C@@H]([C@H]2O[C@H](SC)[C@H](O)[C@@H](O)[C@H]2O)[C@@H](C)O)N(C)C1,,inactive
CC(=O)OCC(COC(C)=O)OC(C)=O,-18.9,
COc1cc2c(Nc3ccc(Br)cc3F)ncnc2cc1OCC1CCN(C)CC1,,inactive
CNCC(O)c1ccc(O)c(O)c1 (stereo not drawn),,inactive
O=S(=O)(O)CCS,,inactive
COc1ccc(-c2ccc3cc(C(=O)O)ccc3c2)cc1C12CC3CC(CC(C3)C1)C2,,inactive
O=S(=O)(O)c1ccc(O)cc1,12.1,
Cc1onc(-c2ccccc2)c1C(=O)Cl,3.9,
CC(=O)[C@H]1CC[C@H]2[C@@H]3C=CC4=CC(=O)CC[C@@]4(C)[C@@H]3CC[C@]12C,-25.3,
NC(Cc1ccc(Cl)cc1)C(=O)O (stereo not drawn),,inactive
O=S(=O)(O)c1cc(I)c(O)c2ncccc12,2.84,
CC(C)(C)NCC(O)c1cc(O)cc(O)c1 (stereo not drawn),,inactive
O=C(O)CCC(=O)O,-9.94,
CC(=O)NO,-5.87,
C/C(=N\O)c1ccc(OCC(=O)N2CCCCC2)cc1,-1.27,
COc1cc(O)cc(O)c1,3.1,
COc1ccc2cccc(CCNC(C)=O)c2c1,9.03,
O=C1CC[C@@H](C(=O)O)N1,-6.57,
CC(=O)OCC(=O)[C@H]1CC[C@H]2[C@@H]3CCC4=CC(=O)CC[C@]4(C)[C@H]3CC[C@]12C,3.06,

# Test: qHTS for Inhibitors of the Functional Ribonucleoprotein Complex (vRNP) of Lassa (LASV) Arenavirus: Viability assay - alamar blue signal for LASV Primary Screen (AID 1347083); note: nearly all actives have a fitted effect of over 80% in size
# Conditions: cell viability, alamar blue fluorescence (LASV minigenome counter-screen); series mostly up to 57.5 µM; activity change, negative = reduced viability: at the top concentration
Compound,"activity change, negative = reduced viability [%]",Potency
C[N+](C)(CCOc1ccccc1)Cc1cccs1,-5.14,
CC(=O)OCC(=O)[C@@]1(OC(C)=O)[C@@H](C)C[C@H]2[C@@H]3C[C@H](F)C4=CC(=O)C=C[C@]4(C)[C@@]3(F)[C@@H](O)C[C@@]21C,-0.737,
COc1ccc(-c2cc(=O)c3c(O)cc(O[C@@H]4O[C@H](CO[C@@H]5O[C@@H](C)[C@H](O)[C@@H](O)[C@H]5O)[C@@H](O)[C@H](O)[C@H]4O)cc3o2)cc1O,4.23,
CC(C)CN(C[C@@H](O)[C@H](Cc1ccccc1)NC(=O)O[C@H]1CO[C@H]2OCC[C@H]21)S(=O)(=O)c1ccc(N)cc1,-8.55,
O=C1c2ccccc2CCc2ccccc21,-1.9,
C[N+]1(C)[C@@H]2CC(OC(=O)[C@H](CO)c3ccccc3)C[C@H]1[C@@H]1O[C@@H]12 (stereo partly drawn),-1.64,
NS(=O)(=O)c1cc(-c2nn[nH]n2)c(NCc2cccs2)cc1Cl,5.7,
O=C(COCCOCCOCC(=O)Nc1c(I)cc(I)c(C(=O)O)c1I)Nc1c(I)cc(I)c(C(=O)O)c1I,33.9,
Cc1cc(NS(=O)(=O)c2ccc(N)cc2)nc(C)n1,-2.55,
O=C(c1ccccc1)c1ccccc1,5.46,
CC(C)=CCC/C(C)=C/CC/C(C)=C/CCC(=O)OC/C=C(\C)CCC=C(C)C,3.81,
COC(=O)N/N=C/c1c[n+]([O-])c2ccccc2[n+]1[O-],3.71,
O=C(O)CSCC(=O)NC1CCSC1=O (stereo not drawn),,inactive
CC(=O)NCc1c(I)c(NC(C)=O)c(I)c(C(=O)O)c1I,3.38,
C[C@H](CS)C(=O)N1CCC[C@H]1C(=O)O,,inactive
Cc1ncc([N+](=O)[O-])n1CC(O)CCl (stereo not drawn),12.7,
O=C(O)CCc1nc2ccccc2[nH]1,25.4,
CCCc1c2oc(C(=O)O)cc(=O)c2cc2c(=O)cc(C(=O)O)n(CC)c12,7.5,
CCn1cc(C(=O)O)c(=O)c2cnc(N3CCNCC3)nc21,10.7,
Clc1cccc(Cl)c1NC1=NCCN1,,inactive

Compound,"activity change, negative = reduced viability [%]",Potency
CCC[C@@H]1C[C@@H](C(=O)N[C@@H]([C@H]2O[C@H](SC)[C@H](O)[C@@H](O)[C@H]2O)[C@@H](C)O)N(C)C1,,inactive
CC(=O)OCC(COC(C)=O)OC(C)=O,-18.6,
COc1cc2c(Nc3ccc(Br)cc3F)ncnc2cc1OCC1CCN(C)CC1,-0.0745,
CNCC(O)c1ccc(O)c(O)c1 (stereo not drawn),,inactive
O=S(=O)(O)CCS,,inactive
COc1ccc(-c2ccc3cc(C(=O)O)ccc3c2)cc1C12CC3CC(CC(C3)C1)C2,,inactive
O=S(=O)(O)c1ccc(O)cc1,1.91,
Cc1onc(-c2ccccc2)c1C(=O)Cl,1.29,
CC(=O)[C@H]1CC[C@H]2[C@@H]3C=CC4=CC(=O)CC[C@@]4(C)[C@@H]3CC[C@]12C,5.21,
NC(Cc1ccc(Cl)cc1)C(=O)O (stereo not drawn),,inactive
O=S(=O)(O)c1cc(I)c(O)c2ncccc12,5.8,
CC(C)(C)NCC(O)c1cc(O)cc(O)c1 (stereo not drawn),,inactive
O=C(O)CCC(=O)O,-5.58,
CC(=O)NO,-0.139,
C/C(=N\O)c1ccc(OCC(=O)N2CCCCC2)cc1,10.3,
COc1cc(O)cc(O)c1,5.84,
COc1ccc2cccc(CCNC(C)=O)c2c1,-10.5,
O=C1CC[C@@H](C(=O)O)N1,-1.62,
CC(=O)OCC(=O)[C@H]1CC[C@H]2[C@@H]3CCC4=CC(=O)CC[C@]4(C)[C@H]3CC[C@]12C,3.33,
